Hits are enriched below; roughly 15% of the tested compounds scored in any of these assays.
VP16 counter = counter-screen for ROR gamma inhibitors: Gal4-VP16 reporter; AID 2546; Drosophila S2 Gal4-VP16 UAS-luciferase, luminescence, 20 h; Potency, µM (series often up to 53.6 µM), inactives show at the top dose activity, negative = inhibition, hits mostly inhibitors; 3.5% of 310,000 active;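 further: Gal4-VP16 expression switched on by copper sulfate through the metallothionein promoter; nearly all actives have a fitted effect of over 50% in size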
12-LOX inh = ALOX12 (human) lipoxygenase inhibition | P18054 | purified 12hLO, xylenol orange hydroperoxide absorbance | Potency, µM (series often up to 108 µM), for the others: at the top dose activity change, negative = inhibition, usual class: inhibitors | 1.1% of 580,000 active
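Purified human 12hLO at 150 nM in 25 mM Hepes, 0.01% Triton X-100, pH 7.0, preincubated 15 min at room temperature with compound. Reaction started with 40 uM arachidonic acid, 30 min at room temperature. Hydroperoxide measured by Fe-xylenol orange, 573/405 nm absorbance ratio.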
ELG1 DNA repair = inhibitors of ELG1-dependent DNA repair in HEK293T cells; HEK293T ELG1-luciferase reporter, luminescence, 16 h; DNA damage induced by 5-fluorouridine; Potency, µM (series often up to 46.1 µM), inactives show at the top dose activity change, negative = inhibition, actives largely listed as inhibitors; 2.3% of 330,000 active; further: nearly all actives have a fitted effect of over 55% in size
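5-Fluorouridine DNA damage + compound/DMSO, 2,000 cells/well, 16 h, 37 °C/5% CO2. ONE-Glo, 30 min RT, luminescence. Readout = decrease in reporter signal.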
TDP1 cell CPT = growth inhibition of DT40 Tdp1-/-;hTDP1 cells with camptothecin (screen for TDP1 inhibitors); chicken DT40 Tdp1-/-;hTDP1 cells + 20 nM CPT, ATP luminescence, 48 h; Potency, µM (titrated, usually from 46.2 µM), inactives show at the top dose activity change, negative = growth inhibition, usual class: inhibitors; 12% of 420,000 active; further: nearly all actives have a fitted effect of over 55% in size
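Chicken DT40 Tdp1-/- cells complemented with human TDP1, 400 cells/well, exposed to compounds plus 20 nM camptothecin for at least 48 h at 37 C; viability read as ATP content by CellTiter-Glo luminescence.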
RORg inh = inhibitors of mouse ROR gamma transcriptional activity | P51450 | Drosophila S2 Gal4-RORgamma UAS-luciferase reporter, 20 h | Potency, µM (titrated, usually from 53.6 µM), for the others: at the highest dose activity change, negative = inhibition, most hits filed as inhibitors | 5.4% of 310,000 active | AID 2551; further: nearly all actives have a fitted effect of over 60% in size
Target sequence (P51450 whole entry, looked up, the tested form may be a part): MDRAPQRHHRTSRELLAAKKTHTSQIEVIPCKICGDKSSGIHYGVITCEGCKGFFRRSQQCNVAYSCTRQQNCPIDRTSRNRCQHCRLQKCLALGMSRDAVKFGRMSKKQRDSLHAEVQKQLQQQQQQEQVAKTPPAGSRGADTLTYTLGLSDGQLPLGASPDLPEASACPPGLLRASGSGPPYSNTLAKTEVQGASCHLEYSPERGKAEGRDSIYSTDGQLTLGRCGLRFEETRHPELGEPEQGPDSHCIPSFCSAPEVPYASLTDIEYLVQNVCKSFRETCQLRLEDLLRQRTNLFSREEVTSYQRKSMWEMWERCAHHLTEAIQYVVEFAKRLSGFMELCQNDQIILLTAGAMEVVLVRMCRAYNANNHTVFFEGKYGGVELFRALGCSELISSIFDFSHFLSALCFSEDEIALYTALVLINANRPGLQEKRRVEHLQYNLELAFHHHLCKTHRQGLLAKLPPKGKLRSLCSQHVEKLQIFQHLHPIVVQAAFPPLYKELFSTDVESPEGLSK
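In this cell-based reporter format, copper sulfate (700 uM final) drives Gal4–ROR gamma fusion expression from a metallothionein promoter in Drosophila Schneider cells; compounds preincubated 1 hr, reporter read after 20 hr at ambient temperature.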
DT40 TDP1 no CPT = qHTS for Inhibitors of human tyrosyl-DNA phosphodiesterase 1 (TDP1): qHTS in cells in absence of CPT | DT40 Tdp1-/- hTDP1 cells, no CPT, ATP luminescence, 48 h | Potency, µM (top dose mostly 46.2 µM), for inactives: at the highest dose activity change, negative = growth inhibition, hits mostly inhibitors | 15% of 420,000 active; further: nearly all actives have a fitted effect of over 55% in size
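Cells were dispensed at 400 per well, compounds added by pin tool, plates incubated ≥48 hr at 37 °C, then CellTiter-Glo added for 30 min at room temperature before luminescence reading. Line: DT40 Tdp1-/- complemented with hTDP1; camptothecin omitted.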
* = called active by the depositor; u = inconclusive; x = no result given; [ ] = remark or other dose. The call rests on the fitted dose curve; in most records, active means well fitted curve in the direction sought with a large enough effect; inconclusive means small, poorly fitted or top-dose-only effect, or another doubt; inactive means no such curve, though single readings can be large; an effect the other way counts as inactive or inconclusive. On the % scale 0 is the no-effect control and ±100 the full control effect; potency means the concentration at half of the fitted maximal effect.

SMILES	VP16 counter	12-LOX inh	ELG1 DNA repair	TDP1 cell CPT	RORg inh	DT40 TDP1 no CPT
COc1ccc(/C=C(/C#N)C(=O)Nc2cccc3ncccc23)cc1OC	x	16µM*	x	x	x	x
COc1ccccc1CNS(=O)(=O)c1ccc2c(c1)CCCN2C(C)=O	2%	13%	5%	-2%	-33%	-25%
COCCn1ccc2nc(C)c(C(=O)N3CCN(c4ccccc4)CC3)cc2c1=O	x	34%	x	x	x	x
COc1ccc(NC2CCCN(Cc3cccc4cnccc34)C2)cc1 (stereo not given)	-5%	78%	10%	u	2%	21µM*
CC(=O)Nc1ccc(C(=O)N[C@@H]2CCOC[C@H]2OCc2ccccn2)cc1	x	5%	x	x	x	x
Cc1ccc(NC(=O)CC(C)(C)CC(=O)O)c(C)c1	x	64%	x	x	x	x
CN(C)S(=O)(=O)c1ccc(C(=O)Nc2ccccn2)cc1	-2%	-6%	u	4%	-2%	-8%
Oc1ccc(Br)cc1/C=N/n1c(C2CCCCC2)n[nH]c1=S	u	8%	u	u	-39%	u
Clc1cccc(Nc2ncnc3c2nc2n3CCCCC2)c1	x	-26%	x	8.2µM*	x	9.2µM*
Cc1c(C#N)c(O)n(C)c(=O)c1N=Nc1ccc(S(N)(=O)=O)cc1	-8%	-22%	-13%	u	21%	13µM*
CCCCCC1(C)NC(=S)N(c2ccccc2)N1 (stereo not given)	u	0.79µM*	7.3µM*	12%	u	-9%
COc1c(N2CCN(C(=S)NCc3ccccc3)C(C)C2)c(F)cc2c(=O)c(C(=O)O)cn(C3CC3)c12 (stereo not given)	5%	0%	-24%	u	u	23µM*
CC(Nc1ccc(Cl)cc1)C(=O)NC(N)=O (stereo not given)	x	37%	x	x	x	x
O=C(c1ccc[nH]c1=O)N1CCC2(CC1)NC(=O)N(Cc1ccc(Cl)cc1)C2=O	x	-1%	x	x	x	x
O=C(NCc1ccccc1)c1nc(-c2c(F)cccc2F)oc1-c1ccccc1	x	-5%	x	u	x	18µM*
COc1cccc(NC(=S)NNC(=O)c2c([N+](=O)[O-])c(C)nn2C)c1	u	19%	8%	u	2.5µM*	u
O=C(NCc1ccco1)C1CCN(C(=O)c2cc3sccc3n2Cc2ccc(F)cc2)CC1	-18%	7%	u	u	32%	u
Cc1cc(SCC(=O)Nc2ccccc2C)nc(C)n1	-2%	4%	1%	5%	-21%	1%
COc1ccc(-c2csc(NC(C)=O)n2)cc1OC	19%	3%	u	-30%	51%	-22%
CCC(=O)N(C1CCOCC1)C1CCN(S(=O)(=O)c2ccc(F)c(F)c2)CC1	x	25%	x	x	x	x
CCN1C(=O)C(CC(=O)NCCc2ccccc2)N(NC(=O)c2ccc(Br)cc2)C1=S (stereo not given)	x	-3%	x	u	x	21µM*
CCc1nnc(NC(=O)CSc2ccc(-c3nc4ccccc4[nH]3)cn2)s1	12%	u	u	-14%	u	-25%
COc1ccc(C(CNC(=O)c2c(C)nn(Cc3ccc(C)cc3)c2Cl)N2CCOCC2)cc1 (stereo not given)	x	-9%	21µM*	u	x	23µM*
Cc1onc(-c2ccccc2)c1C(=O)Nc1ccc(S(=O)(=O)N2CCOCC2)cc1	2%	-3%	1%	u	-44%	23µM*
CC(C)(C)c1ccc(C(=O)N2CCN(Cc3cc(=O)n4nc(-c5ccccc5F)sc4n3)CC2)cc1	x	-4%	x	4%	x	-1%
SMILES	VP16 counter	12-LOX inh	ELG1 DNA repair	TDP1 cell CPT	RORg inh	DT40 TDP1 no CPT
O=C1N(c2ccccc2)C[C@H]2CN(Cc3ccccc3)CCN12	x	21%[176 µM]	x	x	x	x
COc1ccc(O)c(/C=N/n2c(-c3ccco3)csc2=Nc2cccnc2)c1	-26%	-10%	12%	-27%	-20%	u
Cc1onc(-c2ccccc2Cl)c1C(=O)OCC(=O)c1c(N)n(C)c(=O)n(C)c1=O	5%	1%	u	7.3µM*	24%	7.3µM*
COc1ccc(C2=C(N3CCN(c4cccc(C)c4C)CC3)c3ccccc3C2=O)cc1	x	-22%	x	16µM*	x	u
COc1ccc(-c2noc(CCC(=O)N3CCN(c4ccccc4OC)CC3)n2)cc1	x	0%	u	u	x	21µM*
O=C(CNc1cccc(S(=O)(=O)N2CCCCCC2)c1)Nc1cccc([N+](=O)[O-])c1	x	370%	u	u	x	23µM*
COc1cc(-n2ccnc2SC)c(Cl)cc1Cl	2%	0%	u	u	-34%	18µM*
COc1ccc(N2CCN(CCNC(=O)C3CCN(S(=O)(=O)c4cccs4)CC3)CC2)cc1	-16%	0%	-11%	u	u	u
CCOC(=O)c1ccc(N2CCCCC2)c(NS(=O)(=O)c2ccc(C)cc2)c1	2%	103%	u	u	25%	21µM*
O=C(NNc1c2ccccc2nc2ccccc12)c1ccccc1O	-25%	-15%	u	u	18%	21µM*
CCCCCn1c(CCC(=O)NCc2cccc(OC)c2)nc2c1c(=O)[nH]c(=O)n2CCCC	x	2%	x	x	x	x
OC[C@@H]1CN(Cc2ccco2)C[C@H](n2cnc3c(N4CCN(c5ccccc5)CC4)ncnc32)O1	x	-10%	x	23µM*	x	23µM*
CCOC(=O)CNC(=O)c1ccc(C(=O)NCC(=O)OCC)cc1	x	-32%	x	x	x	x
O=S(=O)(Nc1cccc(-c2ccc3nncn3n2)c1)c1cccc(F)c1	x	-9%	14%	-24%	x	-18%
Cc1ccc(CCNC(=O)C2CCCN(C(=O)c3cc4sccc4n3C)C2)cc1 (stereo not given)	16%	18%	u	-29%	15%	u
CCc1nnc(NC(=O)c2ccc(Br)o2)s1	-3%	-10%	u	-2%	8%	-1%
CN(C)S(=O)(=O)c1ccc(C(=O)Nc2nc3ccccc3[nH]2)cc1	u	8%	u	14%	11µM*	-7%
CN=c1scc(-c2ccccc2F)n1/N=C/c1ccc(O)c(O)c1O	-72%	35µM*	u	13µM*	u	12µM*
CC(C)(C)c1coc([C@@H]2COCCN2Cc2ccc(C(=O)O)cc2)n1	x	66%[176 µM]	x	x	x	x
COC(=O)[C@]12CCCCC=C1N(CCc1ccc(OC)c(OC)c1)C(=O)[C@H](CC(=O)NCc1ccc(C)o1)C2	x	-39%	x	16µM*	x	u
O=S1(=O)C[C@H](N2CCN(c3ccccc3F)CC2)[C@@H](S(=O)(=O)c2ccccc2)C1	x	-35%	x	x	x	x

Bioassay records as filed in PubChem BioAssay.
